# Test results as given in the supplement of paper PMC10646978.
# ± gives the standard deviation.
# Legend:
# Details in all cases: modulator concentration 10 µM
# [1] = tested on: RAW-Dual (murine macrophage reporter line); assay: NF-kB reporter (SEAP) activity fold change vs agonist alone; higher = enhanced NF-kB activity
# Method in brief: (§1)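 In 384-well plates holding 50 000 RAW-Dual murine macrophage reporter cells per well, compound at 10 μM final was pre-incubated for 1 hour at 37 °C, after which a PRR agonist was added overnight. Supernatant SEAP read with QUANTI-Blue at 620 nm absorbance reported NF-κB, and Lucia luciferase read with QUANTI-Luc luminescence reported IRF. Fold change values come from dividing each reporter signal by the mean of agonist-only control wells on the same plate, averaged over replicate plates with propagated errors.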
# [2] = tested on: RAW-Dual (murine macrophage reporter line); assay: IRF reporter (Lucia luciferase) activity fold change vs agonist alone; higher = enhanced IRF activity
# Method in brief: as §1
# [3] = tested on: RAW-Dual (murine macrophage reporter line); assay: viability score (confluency relative to resting cells, overnight) (fraction); higher = more viable, active = viable (0.7 or more)
# Method in brief: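 RAW-Dual macrophages in 384-well plates were treated overnight with compound at 10 μM final. IncuCyte imaging recorded confluency, and IncuCyte software built two confluency masks across every imaged well. The viability score expresses confluency relative to resting cells and was judged against a cutoff, which a compound met only if both masks exceeded 70% of resting cells.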
# [4] = agonist: CpG ODN 1826 0.5 ug/mL
SMILES,"NF-kB reporter [1, 4]",NF-kB reporter ([1]; agonist: LPS 0.1 ug/mL),NF-kB reporter ([1]; agonist: MPLA […]),IRF reporter ([2]; agonist: 3'3'-cGAMP 10 ug/mL),IRF reporter ([2]; agonist: LPS 0.1 ug/mL),IRF reporter ([2]; agonist: MPLA […]),viability score [3]
NS(=O)(=O)c1ccc2c(c1)C1C=CCC1C(C(=O)O)N2 (centres undefined),0.586 ± 0.049,0.992 ± 0.15,1.01 ± 0.075,0.8 ± 0.043,0.931 ± 0.055,1.01 ± 0.089,0.997 (active)
COc1ccc(C(C)=NNC(=O)Nc2ccccc2)c(OC)c1,0.92 ± 0.083,0.865 ± 0.092,0.932 ± 0.088,1.02 ± 0.063,1.26 ± 0.2,1.4 ± 0.27,1.01 (active)
O=C(O)c1cc2nc(-c3ccc(Cl)c(Cl)c3)cc(C(F)(F)F)n2n1,0.958 ± 0.076,1.09 ± 0.06,0.973 ± 0.058,1.02 ± 0.031,1.66 ± 0.2,1.13 ± 0.11,1.01 (active)
CCN(CC)c1nc(-c2ccccc2Cl)c2cc(Br)ccc2n1,0.999 ± 0.081,0.975 ± 0.1,1.02 ± 0.042,0.786 ± 0.058,1.05 ± 0.14,1.14 ± 0.25,1 (active)
Cc1cc(C)n(CCNc2nc3ccccc3s2)n1,1.07 ± 0.1,1.08 ± 0.085,1 ± 0.1,1.08 ± 0.055,1.18 ± 0.081,1.14 ± 0.29,0.993 (active)
CCc1ccc(CCOc2ccc(CC3SC(=O)NC3=O)cc2)nc1.Cl (centres undefined),1.34 ± 0.27,1.04 ± 0.12,0.983 ± 0.062,0.736 ± 0.028,1.22 ± 0.18,1.19 ± 0.097,0.997 (active)
O=C(NCCN1CCN(c2ccc(F)cc2)CC1)c1ccno1,1.04 ± 0.1,0.965 ± 0.077,0.991 ± 0.026,0.982 ± 0.059,0.968 ± 0.072,0.929 ± 0.14,0.999 (active)
O=c1c(-c2ccc(O)cc2)coc2cc(O)cc(O)c12,1.54 ± 0.4,1.01 ± 0.26,1.2 ± 0.079,0.625 ± 0.02,0.76 ± 0.29,0.842 ± 0.1,0.945 (active)
O=C(NCCN1C(=O)c2ccccc2C1(O)c1ccc(Cl)cc1)Nc1ccccc1 (centres undefined),1.28 ± 0.1,0.219 ± 0.011,0.22 ± 0.02,0.841 ± 0.045,0.0475 ± 0.0035,0.0497 ± 0.0069,0.73 (active)
COc1ccc(C2Nc3ccccc3-c3nnc(SCc4ccc(C)cc4)nc3O2)cc1C (centres undefined),0.964 ± 0.079,1.07 ± 0.086,0.919 ± 0.04,0.961 ± 0.13,0.992 ± 0.041,1.06 ± 0.15,1 (active)
CCCCCCc1ccc(O)cc1O,1.02 ± 0.14,0.919 ± 0.21,0.874 ± 0.058,0.588 ± 0.057,1.2 ± 0.23,1.2 ± 0.13,0.298 (inactive)
CC(C)(O)C#Cc1ccccn1,0.931 ± 0.052,0.93 ± 0.14,0.909 ± 0.072,0.916 ± 0.05,1.11 ± 0.096,1.08 ± 0.29,1.01 (active)
CS(=O)(=O)N(Cc1ccccc1)c1ccc(C(=O)NCCSCc2ccc(Cl)cc2)cc1,0.924 ± 0.099,0.976 ± 0.062,1.01 ± 0.097,1.01 ± 0.028,1.54 ± 0.25,1.13 ± 0.14,1.01 (active)
CCOC(=O)C(CCc1ccccc1)NC(C)C(=O)N1C(C(=O)O)CC2CCCC21 (centres undefined),1.01 ± 0.28,0.998 ± 0.068,1.07 ± 0.072,0.878 ± 0.055,1.28 ± 0.21,1.34 ± 0.23,0.989 (active)
Brc1ccc(-c2cc(-c3ccccc3)nc(N3CCCCC3)n2)cc1,0.951 ± 0.2,1.1 ± 0.092,1 ± 0.079,0.859 ± 0.03,1.17 ± 0.11,1.33 ± 0.15,1 (active)
Cl.O=C1c2cccc3c2[C@H](CCC3)CN1[C@@H]1CN2CCC1CC2,1.03 ± 0.17,0.655 ± 0.053,0.823 ± 0.11,0.582 ± 0.022,0.918 ± 0.17,0.987 ± 0.12,0.974 (active)
COc1ccc(C2CNC(=O)C2)cc1OC1CCCC1 (centres undefined),2.76 ± 0.37,2.2 ± 0.43,1.63 ± 0.1,0.942 ± 0.03,0.963 ± 0.18,1.17 ± 0.089,0.973 (active)
O=C(NC(=S)Nc1ccc2[nH]c(=O)[nH]c2c1)c1ccc(Cl)cc1,0.958 ± 0.082,1.13 ± 0.075,0.95 ± 0.042,0.94 ± 0.17,1.03 ± 0.043,0.994 ± 0.22,1 (active)
CC1=C(C(N)=O)C(c2cccs2)NC(=O)N1 (centres undefined),0.974 ± 0.086,1.03 ± 0.12,0.944 ± 0.034,1.01 ± 0.15,0.963 ± 0.045,0.942 ± 0.063,0.999 (active)
C[C@H](NC(=O)C(=O)Nc1ccccc1C(C)(C)C)C(=O)N[C@@H](CC(=O)O)C(=O)COc1c(F)c(F)cc(F)c1F,1.32 ± 0.33,0.434 ± 0.023,1.69 ± 0.12,0.51 ± 0.037,0.839 ± 0.14,1.07 ± 0.14,0.606 (inactive)
O=C(CC1CCCCN1S(=O)(=O)c1ccccc1)NCCC1=CCCCC1 (centres undefined),0.994 ± 0.13,1.21 ± 0.095,0.903 ± 0.13,1.03 ± 0.054,1.23 ± 0.08,1.38 ± 0.11,1.01 (active)
O=C(O)CC(c1ccccc1)N1C(=O)c2ccccc2C1=O (centres undefined),0.999 ± 0.17,1.04 ± 0.13,0.963 ± 0.11,0.976 ± 0.044,1.24 ± 0.22,1.3 ± 0.21,1 (active)
CS(=O)(=O)N(CC(=O)NCCSCc1cccc(Cl)c1)c1cccc(Cl)c1,0.978 ± 0.16,0.986 ± 0.079,1.1 ± 0.15,1.02 ± 0.033,1.08 ± 0.11,1.24 ± 0.42,1 (active)
CCCCC(=O)N(Cc1ccc(-c2ccccc2-c2nnn[nH]2)cc1)[C@H](C(=O)O)C(C)C [Prestw-1735],1.14 ± 0.14,0.992 ± 0.075,1.05 ± 0.029,0.687 ± 0.03,0.705 ± 0.04,0.645 ± 0.071,0.998 (active)
COC(=O)C1=C(C)N(C)C(C)=C(C(=O)OC)C1c1cccc(C(F)(F)F)c1,0.884 ± 0.069,1.07 ± 0.093,0.955 ± 0.082,0.995 ± 0.035,1.32 ± 0.22,0.976 ± 0.073,1.01 (active)
COc1ccc2c(c1)c(CC(=O)O)c(C)n2C(=O)c1ccc(Cl)cc1,1.23 ± 0.21,1.06 ± 0.16,0.951 ± 0.054,1.05 ± 0.034,1.25 ± 0.14,1.29 ± 0.1,1 (active)
CC(=O)N1CC(C(=O)Nc2cccc(Br)c2)C1,1.11 ± 0.063,1.05 ± 0.08,0.963 ± 0.031,0.932 ± 0.034,1.05 ± 0.062,0.971 ± 0.11,0.998 (active)
